Experiment in all cases: NCI-60 one-dose screen, 48 h (100 = growth as untreated, 0 = no growth, -100 = all killed)
Common to all, as to settings: 10 µM unless noted

For assay [1], the system named is SK-MEL-2 melanoma.
In assay [2] the test system is SN12C renal.
In assay [3] the test system is UO-31 renal.
In assay [4] the test system is CAKI-1 renal.
Assay [5] relates to A498 renal.
The subject of assay [6] is CCRF-CEM leukemia.
In assay [7] the test system is MOLT-4 leukemia.
Assay [8] deals with EKVX NSCLC.
The test system of assay [9] is ACHN renal.
For assay [10], the system named is TK-10 renal.

About 83,000 compounds went through this panel and 20% of them were active in at least one assay; those are over-represented in the sample as a whole.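 Each cell line was grown in a 96-well plate and treated with one concentration of compound for 48 hours. Values below 10 were considered active.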 A number with no mark means an inactive call. Active and inactive are the calls of the source.

For the molecule `CS(=O)(=O)Nc1cc(-c2ccc3ncnc(Nc4ccc5c(cnn5Cc5ccncc5)c4)c3c2)cnc1Cl`, the growth was -0.132% (active) in assay [1]; 54.7% in assay [2]; 57.5% in assay [3]; 40.7% in assay [4]; 2.83% (active) in assay [5]; 33.1% in assay [6]. For the same molecule, in assay [7], the growth was 57.1%.
Regarding `CNC(=O)c1cc(Oc2ccc3c(c2)sc2nc(-c4cc(C(F)(F)F)cc(C(F)(F)F)c4)cn23)ccn1`, the growth in assay [1] was 56.8%; in assay [8], 45.1%; in assay [3], 61.7%; in assay [9], 50.3%; in [4] it was 51.1%; in [5], 42.5%. In addition, the growth in assay [6] is 64.1%; in assay [7] it was 45.3%.
In the case of `COc1cc(C=Nc2oc(-c3ccccc3)c(-c3ccccc3)c2C#N)cc(CN2CCCC2)c1O`, the growth in assay [8] is 91.8%; in assay [2] it was 91.8%; in [3], 68%; in assay [10], 123%; in assay [9] it was 85.1%; in assay [4], 77.3%. In addition, the growth in assay [5] is 64.4%; in assay [6], 102%; in assay [7], 104%.
For `COc1ccc2c(c1)CC[C@@H]1[C@@H]2CC[C@]2(C)c3c(cc(C#N)c4c3sc3ccccc34)C[C@@H]12`, the growth is 103% in assay [8]; 104% in assay [2]; 85% in [3]; 107% in assay [10]; 105% in assay [9]; 103% in [4]. Moreover, the growth was 109% in [5], 82.3% in assay [6] and 92.1% in [7].
For `O=C(Nc1ccc(Nc2ccncc2)cc1)c1ccc(Nc2ccnc3ccc([N+](=O)[O-])cc23)cc1`, the growth in [2] was 113%; in assay [3] it was 95.7%; in [10], 140%; in assay [9] it was 100%; in assay [4], 105%; in assay [5] it was 130%. For the same molecule, the growth in [6] is 63.9%; in [7], 40.7%.

Source of the values: PubChem BioAssay (NCI).
